In PubChem BioAssay (NCATS):
Values joined by “and” are separate entries in the source; they are usually repeats but may differ in a detail not shown here. Equal values may be shown once. A number with no mark means an inactive call. Records with an inconclusive call do not appear. Active and inactive are the calls of the source. The call rests on the fitted dose curve; in most records, active means well fitted curve in the direction sought with a large enough effect; inconclusive means small, poorly fitted or top-dose-only effect, or another doubt; inactive means no such curve, though single readings can be large; an effect the other way counts as inactive or inconclusive.

Key:
[1] = molecular target: Cytochrome P450 3A4 (Homo sapiens) (UniProt P08684); assay: qHTS Assay for Inhibitors and Substrates of Cytochrome P450 3A4 (AID 884); further: potency means the concentration at half of the fitted maximal effect; nearly all actives have a fitted effect of over 50% in size
Summary of the method: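 Luminescent readout of luciferin produced by CYP3A4 (20 nM) dealkylation of Luciferin-PPXE, 25 uM (its KM). NADPH-driven reaction ran 60 min at RT after 10 min compound preincubation; data scaled to 57 uM ketoconazole as 100% inhibition.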

[2] = molecular target: Cytochrome P450 3A4 (Homo sapiens) (UniProt P08684); assay: qHTS Assay for Activators of Cytochrome P450 3A4 (AID 885); further: nearly all actives have a fitted effect of over 65% in size
Summary of the method: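 Activators are scored by enhanced luminescence from CYP3A4 conversion of luciferin-PPXE (25uM, equal to KM) to luciferin, after 60 min at RT with an NADPH-regenerating system.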

Chain of Cytochrome P450 3A4 (Homo sapiens) (P08684 whole entry, looked up): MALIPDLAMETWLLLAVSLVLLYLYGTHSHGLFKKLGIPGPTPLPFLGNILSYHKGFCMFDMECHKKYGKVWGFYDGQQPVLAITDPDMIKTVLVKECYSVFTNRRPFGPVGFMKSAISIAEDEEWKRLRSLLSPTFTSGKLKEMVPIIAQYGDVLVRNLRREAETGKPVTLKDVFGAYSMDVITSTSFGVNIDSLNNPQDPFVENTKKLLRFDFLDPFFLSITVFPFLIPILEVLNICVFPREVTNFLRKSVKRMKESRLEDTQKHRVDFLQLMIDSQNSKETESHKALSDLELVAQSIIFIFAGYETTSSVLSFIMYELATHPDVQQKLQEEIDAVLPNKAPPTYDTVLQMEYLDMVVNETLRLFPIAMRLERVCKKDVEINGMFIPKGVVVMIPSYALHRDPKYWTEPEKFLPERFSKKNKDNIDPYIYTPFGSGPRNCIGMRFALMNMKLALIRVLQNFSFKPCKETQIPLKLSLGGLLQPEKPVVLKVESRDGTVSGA

| Structure (SMILES) | Potency [1] | activity change, positive = activation [2] | Potency [2] |
| --- | --- | --- | --- |
| C[C@@H](c1ccccc1)N1C(=O)[C@H]2[C@H]3[C@H](O)[C@H](O)C/C(=N/OC[C@@H](O)COCc4ccco4)[C@H]3CC[C@@H]2C1=O | 3.98 µM (active) | -66.6% [at 11.4 µM] |  |
| CCC1=C2CC[C@H]3C(=O)N(CC)C(=O)[C@H]3[C@H]2[C@@]2(Cc3ccccc3)C(=NCCOC)OC(=O)N2C1=O | 10 µM (active) |  | inactive |
| COC(=O)[C@@H]1C[C@H]2CC[C@H](O)C[C@H]2N1Cc1ccc(C(C)(C)C)cc1 | 5.01 µM (active) |  | inactive |
| c1ccc(C2[C@H]3CN(Cc4cccnc4)[C@H](c4ccccc4)C34CC2(c2ccccc2)C4)cc1 (some centres undefined) | 1.58 µM (active) |  | inactive |
| CCC1=C2CC[C@H]3C(=O)NC(=O)[C@H]3[C@H]2[C@@]2(Cc3ccccc3)C(=NCc3ccccc3)OC(=O)N2C1=O | 6.31 µM (active) |  | inactive |
| Cc1ccc(S(=O)(=O)N[C@H]2COC(=O)C/C=C\[C@H](C)[C@@H](NS(=O)(=O)c3ccc(C)cc3)COC(=O)C/C=C\[C@@H]2C)cc1 | 3.98 µM (active) | -90.7% [at 11.4 µM] |  |
| CO[C@H]1COC(=O)C/C=C\[C@H](C)[C@@H](NS(=O)(=O)c2ccc(C)cc2)COC(=O)CCC[C@@H]1C | 3.98 µM (active) | -92.6% [at 11.4 µM] |  |
| CCC1=C(OC(=O)N(CC)CC)N2C(=O)OC(=NCC(=O)OC)[C@]2(Cc2ccccc2)[C@H]2C1=CC[C@H]1C(=O)N(c3ccccc3)C(=O)[C@H]12 | 3.16 µM (active) |  | inactive |
| COC(=O)c1cccc(C23CC4(C2)[C@H](CN(Cc2cccnc2)[C@@H]4c2ccccc2)C3c2ccc(Cl)nc2)c1 (some centres undefined) | 2 µM (active) |  | inactive |
| COC(=O)c1ccc(C23CC4(C2)[C@H](CN(CC2CCCCC2)[C@@H]4c2ccccc2)C3c2ccc(Cl)nc2)cc1 (some centres undefined) | 25.1 µM (active) |  | inactive |
| CCC1=C(OC(=O)N(CC)CC)N2C(=O)OC(=NCc3ccccc3)[C@]2(C)[C@H]2C1=CC[C@H]1C(=O)N(CC)C(=O)[C@H]12 | 3.16 µM (active) |  | inactive |
| CCC1=C2CC[C@H]3C(=O)N(CC)C(=O)[C@H]3[C@H]2[C@@]2(Cc3ccccc3)C(=NCc3ccccc3)OC(=O)N2C1=O | 3.16 µM (active) |  | inactive |
| O=C1C=C(NCCO)C(=O)c2cnccc21 | 7.94 µM (active) |  | inactive |
| CCC1=C(OC(=O)N(CC)CC)N2C(=O)OC(=NCCc3c[nH]c4ccccc34)[C@]2(Cc2ccccc2)[C@H]2C1=CC[C@H]1C(=O)N(CC(=O)OC)C(=O)[C@H]12 | 2.51 µM (active) |  | inactive |
| C=CC[C@@H]1C=C[C@@H](O/N=C(/C)CCC(=O)OC[C@@H]2O[C@H](C#Cc3ccccc3)C=C[C@@H]2Oc2ccc(C)cc2)[C@@H](CO)O1 | 5.01 µM (active) | -97.7% [at 11.4 µM] |  |
| COc1cccc([C@H]2Oc3ccc(OC)cc3/C(=N\OC[C@@H](O)[C@@H]3O[C@@H]4OC(C)(C)O[C@@H]4[C@H]3O)[C@@H]2O)c1 | 3.98 µM (active) | -69.8% [at 11.4 µM] |  |
| O=C1C[C@@H](O)[C@@H](O)[C@H]2[C@@H]3C(=O)N(Cc4ccc5c(c4)OCO5)C(=O)[C@@H]3CC[C@H]12 | 3.98 µM (active) | -78.5% [at 11.4 µM] and -81.2% [at 11.4 µM] |  |
| Cn1c(N)c(C(=O)COC(=O)c2cc(-c3ccccc3)nc3ccccc23)c(=O)n(C)c1=O | 12.6 µM (active) |  | inactive |
| COc1ccc(O[C@H]2C=C[C@@H](c3ccccc3)O[C@@H]2CO/N=C\[C@@H](C)[C@H](OCc2ccccc2)C(C)C)cc1 | 3.98 µM (active) | -73.9% [at 11.4 µM] |  |
| CNC(=O)[C@@H](Cc1ccccc1)N(C)C(=O)[C@@H](Cc1ccc2ccccc2c1)N(C)C(=O)/C=C/CC(C)(C)N | 7.94 µM (active) |  | inactive |
| COc1cccc([C@@H]2Oc3ccc(OC)cc3/C(=N/O[C@@H](C)c3cn([C@H]4COC[C@H]4O)nn3)[C@@H]2O)c1 | 3.16 µM (active) | -74.6% [at 11.4 µM] |  |
| Cc1c(C(=O)NC2CCCCC2)sc2nc3ccc(N)cc3n12 | 1.58 µM (active) |  | inactive |
| C#CCCCO/N=C1/C[C@@H](O)[C@@H](O)[C@@H]2[C@@H]3C(=O)N([C@@H](C)c4ccccc4)C(=O)[C@H]3CC[C@H]12 | 3.98 µM (active) | -89.1% [at 11.4 µM] |  |
| [C-]#[N+]/C(C#N)=C\c1cc(C(C)(C)C)c(O)c(C(C)(C)C)c1 | 3.98 µM (active) |  | inactive |
| C=CC[C@@H]1C=C[C@H](O/N=C\[C@@H](C)[C@H](OCc2ccccc2)C(C)C)[C@H](CO)O1 | 3.98 µM (active) | -73.8% [at 11.4 µM] |  |
| CO[C@@H]1COC(=O)CCC[C@@H](C)[C@H](OC)COC(=O)[C@H](Cc2ccccc2)NC(=O)C/C=C\[C@H]1C | 3.98 µM (active) | -87.8% [at 11.4 µM] |  |
| CCC1=C2CC[C@H]3C(=O)N(CC)C(=O)[C@H]3[C@H]2[C@@]2(C)C(=O)N(CC(=O)OC)C(=O)N2C1=O | 7.94 µM (active) |  | inactive |
